# Results filed as inconclusive are left out. Entries that show only a call come without a potency. Activity calls are given as the source filed them. Calls follow the shape of the dose curve; as a rule, active = well fitted inhibition curve with a large enough effect; inconclusive = small, poorly fitted or top-dose-only effect; inactive = no such curve, though single readings can be large or run the other way.
# Biological target: N-terminal Xaa-Pro-Lys N-methyltransferase 1 (Homo sapiens) (UniProt Q9BV86)
# Sequence (Q9BV86 whole entry, looked up): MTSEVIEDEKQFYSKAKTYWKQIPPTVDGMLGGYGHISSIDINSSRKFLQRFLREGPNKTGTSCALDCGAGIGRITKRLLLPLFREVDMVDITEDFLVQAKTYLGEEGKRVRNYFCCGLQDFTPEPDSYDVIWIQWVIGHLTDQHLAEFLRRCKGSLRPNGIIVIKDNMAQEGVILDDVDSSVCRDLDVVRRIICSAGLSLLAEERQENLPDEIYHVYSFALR
# Assay: qHTS Assay for Inhibitors of N-terminal methyltransferase 1 (NTMT1): MTaseGlo Confirmatory Screen, Round 2
# Conditions: NTMT1 enzyme, MTase-Glo SAH luminescence; series mostly up to 57.4 µM
# Description: Assay Submitter (PI): Rong Huang Ph.D, Purdue University, West Lafayette, IN 47907
# The N-terminal methytransferase 1 is the first methyltransferase that methylates protein alpha-N-amines and plays an important role in regulating cell mitosis, chromatin interactions and DNA repair. It is observed to be over-expressed in various cancer patient tissues like malignant melanoma and colorectal cancer tissues. Knockdown of NTMT1 in cancer cells causes cell mitotic defects and enhances sensitivity to DNA damaging chemotherapeutics. […] These critical cellular processes in which NTMT1 is implicated, coupled with emerging links to cellular dysfunction, strengthen the inference that NTMT1 is a compelling novel anticancer target. Progress have been made in understanding the molecular properties of NTMT1 and the biological consequences of protein alpha-N-terminal methylation, but there are no specific small molecule probes available for NTMT1 to fully characterize its MTase activity. To address this unmet need, a panel of assay is created and established to enable quantitative high-throughput screening (qHTS) for novel, potent, and selective small molecule NTMT1 inhibitors. Two orthogonal qHTS that use different reagents (ThioGlo vs. MTaseGlo) are developed for primary robotic screening against the NCATS chemical library of more than 400,000 small molecules. Identified inhibitors are reacquired, validated, and further characterized.
# MTaseGlo Assay is a luminescence screen that measure the activity of methyltransferases based on the reaction product S-adenosyl homocysteine (SAH). The substrate SAM is converted to SAH upon enzyme activation. MTase-Glo reagent and detection solution convert SAH to ATP and measure the light from the luciferase reaction.
# Early Translation Branch (ETB)
# National Center for Advancing Translational Sciences (NCATS)
# National Institute of Health (NIH)
# NTMT1 enzyme, substrate SPKRIA, control peptide RCC1-6 is provided by the Huang laboratory.
# In brief, 3 µL of enzyme mixture (final concentrations of 125 nM and 100 µM for NTMT1 and SAM, respectively) into all wells of a 1,536-well solid-bottom white plate (Greiner Bio One, Monroe, NC). 23 nL of DMSO or Ac-RCC1-10 (final concentration range 234 nM to 143 microM) was transferred via Wako Pin-tool (Wako Automation, Richmond, VA) and incubated (RT) for ~15 minutes. Next, 1 µL of substrate (final concentration 1 µM) or buffer was dispensed, and the reaction proceeded for 30 minutes (RT, protected from light) followed by a 1 microL addition of [5X] MTase-Glo Reagent(R). Samples were incubated (RT, protected from light) for 30 minutes to allow for SAH to be converted to ADP, followed by a 5 microL addition of [1X] MTase-Glo Detection Solution(R) to allow for ADP to be converted to ATP, which was then detected with a luciferase reaction. Samples were centrifuged for 15 seconds at 1,000 RPM's, followed by a RT incubation for 30 minutes. Plates were then read using Luminescence optics on a ViewLux detector. Data were normalized to no-enzyme (0% activity) and no-inhibitor (DMSO; 100%) controls, and the resulting percent inhibition data were fitted to a 4-parameter Hill equation using Graphpad Prism.
# Potency is read from the fitted curve at half-maximal effect.
row,SMILES,Potency
1,O=Nc1ccc2oc(=O)ccc2c1,inactive
2,Oc1cc2c(cc1O)CN(C(=S)NCCc1ccc(Cl)cc1)CCC2,inactive
3,S=C(S)N1CCCC1,inactive
4,O=C1Cc2c([nH]c3ccc(Br)cc23)-c2ccccc2N1,inactive
5,C[C@H](NC(=O)/C(C#N)=C/c1ccc(O)c(O)c1)c1ccccc1,inactive
6,N=c1c[n+](N2CCOCC2)[n-]o1,inactive
7,CSc1nc(N)c2ncn([C@@H]3O[C@H](COP(=O)(O)OP(=O)(O)O)C(O)[C@H]3O)c2n1 (stereo not given in full),20 µM (active)
8,Cc1ccccc1CNc1ncnc2c1ncn2[C@@H]1O[C@H](CO)[C@@H](O)[C@H]1O,inactive
9,CCN(CC)C(=S)SSC(=S)N(CC)CC,inactive
10,CSc1ccc2c(c1)N(CCC1CCCCN1C)c1ccccc1S2 (stereo not given),inactive
11,Cc1cc2c(cc1Cl)N(C(=O)Nc1ccc(Oc3cccnc3C)nc1)CC2,inactive
12,O=c1ccc2ccc(O)c(O)c2o1,inactive
13,C[C@H](Cc1ccc(O)c(O)c1)[C@@H](C)Cc1ccc(O)c(O)c1,15.8 µM (active)
14,Brc1c(Br)c(Br)c2[nH]cnc2c1Br,inactive
15,COc1cc2nc(N3CCCN(C)CC3)nc(N3CCN(C)CC3)c2cc1OC,inactive
16,CN1Cc2sccc2C(c2ccc(O)c(O)c2)C1 (stereo not given),inactive
17,O=c1c(-c2ccc(O)cc2)coc2cc(O)cc(O)c12,inactive
18,Nc1nc(Cl)nc2c1ncn2[C@@H]1O[C@H](COP(=O)(O)OP(=O)(O)OP(=O)(O)O)[C@@H](O)[C@H]1O,inactive
19,S=C(Nc1ccccc1)Nc1nccs1,inactive
20,O=[N+]([O-])c1ccc2c(c1)S(=O)(=O)C=C2,inactive

row,SMILES,Potency
1,Cc1cccc(C2CN(C)CCc3c2cc(O)c(O)c3Cl)c1 (stereo not given),inactive
2,Nc1ncnc2c1[nH]c(=S)n2C1OC(CO)C(O)C1O (stereo not given),inactive
3,Nc1nc(F)nc2c1ncn2[C@@H]1O[C@H](CO)[C@@H](O)[C@@H]1O,inactive
4,NC[C@@H]1O[C@H](c2ccccc2)Cc2c1ccc(O)c2O,inactive
5,CN(C)C(=O)/N=N/C(=O)N(C)C,inactive
6,COC(=O)[C@@H]1[C@H]2C[C@H]3c4[nH]c5ccccc5c4CCN3C[C@@H]2CC[C@@H]1O,inactive
7,COc1cc(/C=C(\C#N)C(=O)Nc2nnc(C(F)(F)F)s2)ccc1OCc1ccc(C(F)(F)F)cc1C(F)(F)F,inactive
8,Nc1nc(=S)c2ncn([C@@H]3O[C@H](CO)[C@@H](O)[C@H]3O)c2[nH]1,inactive
9,Nc1ncnc2c1ncn2[C@@H]1O[C@H](CO)[C@@H](O)[C@H]1O,inactive
10,O=c1oc(Cl)c(Cl)c2ccccc12,inactive
11,CC(C)NCC(O)c1ccc(O)c(O)c1 (stereo not given),inactive
12,N#C/C(=C\c1ccc(O)c(O)c1)C(=O)NCCCNC(=O)/C(C#N)=C/c1ccc(O)c(O)c1,7.94 µM (active)
13,CC[n+]1c(/C=C/C=C2/N(C)c3ccccc3C2(C)C)sc2ccccc21,14.1 µM (active)
14,CC[C@H](C)n1cc(C)c2c(C(=O)NCc3c(C)cc(C)[nH]c3=O)cc(-c3ccc(N4CCNCC4)nc3)cc21,inactive
15,C=CCN1CCc2c(cc(O)c(O)c2Br)[C@@H](c2ccccc2)C1,inactive
16,Nc1ccc(CCNc2ncnc3c2ncn3C2OC(CO)C(O)C2O)cc1 (stereo not given),inactive
17,O=[N+]([O-])c1ccc(CNc2nc(NCc3cccc(C(F)(F)F)c3)nc3nc[nH]c23)cc1,inactive
18,NS(=O)(=O)c1cccc2c1c([N+](=O)[O-])cc1nc(O)c(O)nc12,inactive
19,COC(=O)C1=C(C)NC(C)=C(C(=O)OC)C1c1ccccc1[N+](=O)[O-],inactive
20,COc1cc2c(NC3CCN(C)CC3)cc(N3CCCCN(C)CC3)cc2cc1OCCOCCN(C)C,inactive
